Assays:
[1] = tested on: Human papillomavirus type 1a protein E7 (residues 44-93); experiment: HPV1a E7 fragment binders on microarrays, primary screen, biochemical, small-molecule microarray, residues 44-93, 635 nm fluorescence (AID 1108); conditions: small-molecule microarray binding, fluorescence 635 nm; higher = more signal;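 further: E7 fragment applied at 1 µg/mL in TBST for 1 h at 4 C; score combines spot fluorescence with its signal to noise ratio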
[2] = modulators of HCV replicon luciferase signal, primary screen, HCV replication inhibitor project, Huh7 cells, luciferase reporter (AID 1109); conditions: 48 h, higher = more signal;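 further: huh7 hepatoma cells harbouring a luciferase neomycin HCV replicon reporter; luciferase luminescence as measure of HCV replicon replication; test concentration not given here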
[3] = target: Left-right determination factor 2 (Homo sapiens) (UniProt O00292); experiment: LEFTY2 binders on small-molecule microarrays, primary screen, biochemical, small-molecule microarray, 635 nm fluorescence scan (AID 1110); conditions: LEFTY2 binding, higher = more signal
[4] = target: Calmodulin-1 (Homo sapiens) (UniProt P0DP23); experiment: CALM1 binders on microarrays, EGTA buffer, profiling panel, biochemical, small-molecule microarray, Cy5-labelled CALM1 (AID 1111); conditions: Cy5-CALM1 binding fluorescence, higher = more signal;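 further: labelled calmodulin applied in Tris saline Tween buffer holding calcium plus EGTA and DTT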
[5] = target: Calmodulin-1 (Homo sapiens) (UniProt P0DP23); experiment: calcium-bound CALM1 binders on microarrays, profiling panel, artefact control for SMM control-protein annotation, biochemical, small-molecule microarray, Cy5-labelled CALM1, plus calcium (AID 1112); conditions: Cy5-CALM1 binding fluorescence, higher = more signal;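 further: score merges spot fluorescence with signal to noise from triplicate slides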
[6] = small-molecule microarray binders of probe aWnt5a, primary screen, biochemical, biotinylated probe, 635/667 nm fluorescence (AID 1113); conditions: higher = more signal;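 further: score merges 667 nm fluorescence intensity with signal-to-noise per printed feature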
[7] = small-molecule microarray binders of probe aShh, primary screen, biochemical, biotinylated probe, 635/667 nm fluorescence (AID 1114); conditions: higher = more signal;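 further: probe is biotin-labelled aShh protein from a stem cell growth factor screen; measures binding of labelled protein to compounds printed on the slide; score merges feature fluorescence at 667 nm with signal-to-noise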
[8] = small-molecule microarray binders of probe aNog, primary screen, biochemical, biotinylated probe, 635/667 nm fluorescence (AID 1115); conditions: higher = more signal;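 further: probe is biotinylated aNog protein used at 0.15 µg/mL for 1 h at 4 C; z-score combines 667 nm fluorescence of each spot with its signal to noise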
[9] = target: Torsin-1A-interacting protein 1 (Homo sapiens) (UniProt Q5JTV8); experiment: LAP1 binders from COS7 cell lysate, primary screen, small-molecule microarray, 635/667 nm fluorescence (AID 1116); conditions: COS7-hLAP1 lysate binding, 635 nm fluorescence, higher = more signal
[10] = target: Alpha-bungarotoxin (Bungarus multicinctus) (UniProt P60615); experiment: alpha-bungarotoxin binders on microarray, profiling panel, artefact control for SMM control protein annotation, biochemical, small-molecule microarray, Alexa647 label, 635/667 nm fluorescence (AID 1117); conditions: alpha-BTX-A647 binding fluorescence, higher = more signal
Sequence of Alpha-bungarotoxin (Bungarus multicinctus) (P60615 whole entry, looked up): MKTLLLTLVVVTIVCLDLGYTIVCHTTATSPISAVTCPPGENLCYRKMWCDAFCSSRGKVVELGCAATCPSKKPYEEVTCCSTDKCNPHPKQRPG

Sequence of Left-right determination factor 2 (Homo sapiens) (O00292 whole entry, looked up): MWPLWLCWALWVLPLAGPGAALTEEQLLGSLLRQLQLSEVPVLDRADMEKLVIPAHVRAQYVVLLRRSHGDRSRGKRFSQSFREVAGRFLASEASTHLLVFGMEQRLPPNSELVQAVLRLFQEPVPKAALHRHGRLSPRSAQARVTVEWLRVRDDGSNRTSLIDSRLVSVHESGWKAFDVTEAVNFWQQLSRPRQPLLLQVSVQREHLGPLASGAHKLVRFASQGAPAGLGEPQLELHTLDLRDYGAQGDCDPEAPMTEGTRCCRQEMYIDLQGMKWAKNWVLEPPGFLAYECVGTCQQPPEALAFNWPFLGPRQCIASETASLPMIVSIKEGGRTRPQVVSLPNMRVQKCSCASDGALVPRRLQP
Sequence of Torsin-1A-interacting protein 1 (Homo sapiens) (Q5JTV8 whole entry, looked up): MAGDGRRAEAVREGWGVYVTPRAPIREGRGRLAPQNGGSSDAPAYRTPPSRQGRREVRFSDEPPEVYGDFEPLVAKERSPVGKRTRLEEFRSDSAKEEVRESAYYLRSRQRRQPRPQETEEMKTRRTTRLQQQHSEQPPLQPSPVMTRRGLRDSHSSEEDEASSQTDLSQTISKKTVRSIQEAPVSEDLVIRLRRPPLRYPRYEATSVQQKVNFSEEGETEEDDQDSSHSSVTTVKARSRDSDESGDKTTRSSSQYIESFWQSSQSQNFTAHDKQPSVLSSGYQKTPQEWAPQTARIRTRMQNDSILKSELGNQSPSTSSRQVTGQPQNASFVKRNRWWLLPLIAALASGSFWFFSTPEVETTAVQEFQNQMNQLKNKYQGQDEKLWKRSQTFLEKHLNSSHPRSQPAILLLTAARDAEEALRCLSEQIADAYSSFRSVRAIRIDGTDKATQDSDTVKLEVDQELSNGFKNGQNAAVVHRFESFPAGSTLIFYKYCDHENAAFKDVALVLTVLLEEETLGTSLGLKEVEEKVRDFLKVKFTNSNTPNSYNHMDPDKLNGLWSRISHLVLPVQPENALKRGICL

SMILES	composite z-score [1]	z-score [2]	composite z-score [3]	composite z-score [4]	composite z-score [5]	composite z-score [6]	composite z-score [7]	composite z-score [8]	composite z-score [9]	composite z-score [10]
Cc1ccc(S[C@]2(C(=O)NCC(C)C)CC(=O)N(C(C)C)[C@@H]2c2ccc(CO)cc2I)cc1	0.297	-0.98	-1.62	-1.21	0.0034	-0.112	-0.0035	-0.131	0.626	-0.659
COCCOC(=O)N1C(=O)[C@@]2(c3cc(C#CCNC(N)=O)ccc31)[C@H](C(N)=O)[C@H]1C(=O)O[C@H](c3ccccc3)[C@H](c3ccccc3)N1[C@@H]2c1ccc(O)cc1	-0.109	0.494	-0.0417	0.062	0.662	-0.0384	0.288	-0.0245	0.0743	-0.285
C=CC[C@H](O)c1ccc(O)c2ccccc12	0.7	-2.04	0.685	-0.536	-1.32	-0.0521	0.151	-0.158	0.655	1.23
CC(C)N1C(=O)[C@@]2(Cc3ccccc31)c1ccccc1C(=O)N(Cc1ccccc1C(F)(F)F)[C@H]2c1ccc(CO)cc1	0.845	-0.329	-0.0311	-0.157	-0.0481	0.0607	-0.09	-0.0247	0.289	-0.0261
COC(=O)[C@@]1(Cc2ccc(F)cc2)[C@H]2c3cc(C(=O)N4CCCC4)n(C[C@H](O)CO)c3C[C@H]2CN1C(=O)c1ccccc1	0.0716	-0.948	-0.358	2.69	1.27	0.429	1.41	2.28	2.35	0.185
CC(C)N1CC=CC23O[C@@H]4/C=C\CCCOC(=O)C4[C@H]2C(=O)N(C(C)CO)[C@@H]3C1=O (stereo not given in full)	-0.7	0.314	-0.794	-0.814	-0.242	-0.308	-0.167	-0.356	-0.401	-0.393
CCCCCN1CC=CC23O[C@@H]4/C=C\CCCOC(=O)C4[C@H]2C(=O)N(CCCCCO)[C@@H]3C1=O (stereo not given in full)	-0.735	-0.831	-1.08	-0.517	-0.97	-0.224	0.0121	-0.121	-1.28	-0.543
COCCCNC(=O)[C@@]1(c2ccc([N+](=O)[O-])cc2)CC(=O)N(C2CCCCC2)[C@@H]1c1ccc(CO)cc1I	-0.191	-1.9	-0.199	0.582	-0.0952	-0.0051	-0.0904	0.968	1.17	0.302
COc1cccc(C)c1NC(=O)O[C@H]1[C@H](OC(=O)Nc2ccccc2-c2ccccc2)[C@@H](OC(=O)Nc2ccccc2-c2ccccc2)[C@@H](OC)O[C@@H]1CO	1.52	-3.72	0.49	1.75	-0.136	-0.0325	-0.0211	1.08	0.809	0.949
N#Cc1ccc(NN2C(C(O)c3ccc(B(O)O)cc3)C=CC3CN(c4ccccc4)C(=O)C32)cc1 (stereo not given)	-0.664	0.277	-0.193	0.0251	-0.408	-0.144	-0.237	-0.196	0.11	-0.0348
CC(C)(C)OC(=O)CC[C@]1(C(=O)N2CCOCC2)COC(c2ccc(OCCCO)cc2)=N1	1.3	0.266	-0.325	0.922	1.03	-0.124	0.184	-0.283	1.13	-0.31
COc1ccc([Si](C)(C)[C@H]2[C@H](CC(=O)N3CCC[C@H]3CO)O[C@@]3(C(=O)N(Cc4cccc(N5CCCCC5=O)c4)c4ccccc43)[C@@H]2C)cc1	1.3	-2.54	0.854	0.733	0.222	-0.101	0.396	0.381	1.06	1.22
CC[C@@H]1C=C(C(=O)O)[C@H](c2cccc(Cl)c2)N1S(=O)(=O)c1ccc(C)cc1	1.2	-0.54	-0.8	0.875	0.0755	-0.0758	0.14	0.527	1.09	0.105
O=C1O[C@H](c2ccccc2)[C@H](c2ccccc2)N2[C@H]1[C@@H](C(=O)O)[C@]1(C(=O)Nc3ccccc31)[C@H]2c1ccc(OCCO)cc1	1.45	0.042	-0.242	1.58	0.5	-0.0977	-0.187	-0.574	0.811	0.968
O=C1NC(=O)C2C1C=CC(C(O)c1ccc(F)cc1)N2Nc1ccc(Cl)cc1Cl (stereo not given)	0.379	-0.659	-0.752	0.805	1	-0.0403	0.867	0.993	0.68	0.712
COc1ccc(CCNC(=O)[C@@]2(C)c3ccccc3C(=O)N(Cc3ccc(OC(F)(F)F)cc3)[C@H]2c2ccc(CO)cc2)cc1	1.06	-1.84	0.243	-0.717	-0.944	0.0148	0.0181	-0.737	0.986	1.04
CCCCCN1CC=CC23O[C@@H]4/C=C\CCCOC(=O)C4[C@H]2C(=O)N(CCO)[C@@H]3C1=O (stereo not given in full)	1.45	0.548	-0.155	-0.173	0.463	-0.13	-0.0709	-0.191	0.162	0.227
Cc1cccc([C@H]2C[C@H]3C(Br)=C[C@@]2(CO)C(=O)[C@]32CO2)c1	0.863	-1.27	-0.427	-0.496	-0.0921	-0.0566	-0.0348	0.247	-0.374	-0.357
CCCN1C(=O)[C@@]2(c3ccc([N+](=O)[O-])cc3)CC(=O)N(C3CCCCC3)[C@@H]2c2ccc(CO)cc21	0.202	-0.136	0.445	-0.0766	-0.567	-0.18	-0.225	-0.0165	-0.349	-0.171
CCc1cccc(NC(=O)O[C@H]2[C@H](OC(=O)Nc3ccccc3-c3ccccc3)[C@H](OC(=O)Nc3ccccc3-c3ccccc3)[C@@H](OC)O[C@@H]2CO)c1	1.42	-1.95	0.588	1.44	-0.301	0.179	0.0796	-0.318	1.81	1.29
COc1ccc([Si](C)(C)[C@H]2[C@H](CC(=O)N(CCO)Cc3ccccc3)O[C@@]3(C(=O)N(Cc4cccc(N5CCCCC5=O)c4)c4ccccc43)[C@@H]2C)cc1	0.558	-4.06	0.384	-0.0075	0.117	-0.147	0.235	-0.0863	-0.0746	0.595
C=CCNC(=O)[C@@H]1[C@H]2C(=O)O[C@H](c3ccccc3)[C@H](c3ccccc3)N2[C@H](c2ccc(O)cc2)[C@@]12C(=O)Nc1ccc(C#CC3=CCCCC3)cc12	1.44	-2.61	0.385	1.1	0.683	0.171	1.85	2.03	1.58	1.9
C[C@]1(C(=O)O)c2ccccc2C(=O)N(Cc2cc(C(F)(F)F)cc(C(F)(F)F)c2)[C@H]1c1ccc(CO)cc1	0.966	1.07	-0.255	-0.076	-1.16	-0.145	-0.214	0.081	-0.0827	0.764
COC(=O)C1=CC(c2ccc(CO)cc2)=CC(C2CC2)N(Cc2cc3c(cc2Br)OCO3)C=C1C(=O)OC (stereo not given)	1.32	-1.41	0.568	2.06	0.631	0.0251	0.254	0.564	2.15	2.47
COCCCNC(=O)[C@]1(Cc2ccccc2CN=[N+]=[N-])N=C(c2ccc(OCCCO)cc2)O[C@@H]1c1ccccc1N=[N+]=[N-]	0.693	-2.06	-0.581	1.27	1.18	0.133	1.16	0.467	0.939	2.35

— PubChem BioAssay
